# According to PubChem BioAssay (NCI):
# About 79,000 compounds went through this panel and 15% of them were active in at least one assay; those are over-represented in the sample as a whole. Unmarked numbers belong to inactive results. Calls of active or inactive are those of the source. Rule as the data show it: active = growth inhibition above about 70%; inactive = the rest.
# Experiment: NCI Yeast Anticancer Drug Screen. Data for the mec2-1 strain (AID 157)
# Conditions: S. cerevisiae mec2-1 strain, at 50.0 µM, hits give high values
# Procedure, shortened: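 Strain: mec2-1 (DNA repair/cell cycle alteration). Compound exposure, then growth measured; inhibition expressed relative to vehicle.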
row,Compound,growth inhibition [%]
1,C=C(C)[C@@H]1CC=C(CO)CC1,-1.95
2,O=C(Cn1cc(I)c(C(=O)NCC(O)CO)n1)NCC(O)CO (configuration not stated),-8.7
3,Cc1cccc(NC(=O)C(Cl)Cl)n1,-20.8
4,O=C(NCCCn1ccnc1[N+](=O)[O-])C(=O)NCCCn1ccnc1[N+](=O)[O-],-12.2
5,O=C(Cl)c1cc(Cl)cc(Cl)c1Br,4.7
6,COC(=O)NC(=O)CCC(=O)O,-2.8
7,O=C(O)c1ccccn1,-3
8,NC(=O)c1ccc(NCC2=CC(=O)C=CC2=O)cc1,3.25
9,CN(C)c1nc2[nH]ncc2c(=O)[nH]1,1.25
10,CCCCN=C1Nc2nc(=NCCCC)nc3c(Br)cc(Br)c(n23)N1,20.2
11,CC(C(=O)O)C1Nc2ccccc2NC1=O (configuration not stated),28.6
12,Cc1cc(C)c2c(ccc3ccccc32)n1,-21.4

# Experiment: NCI Yeast Anticancer Drug Screen. Data for the sgs1 mgt1 strain (AID 161);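 also: 0% = growth of cultures given vehicle only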
# Conditions: S. cerevisiae sgs1 mgt1 strain, at 50.0 µM, hits give high values
# Procedure, shortened: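 Inhibition of yeast growth, normalised to vehicle-treated controls, is reported for a strain bearing genetic alterations in DNA damage repair.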
row,Compound,growth inhibition
1,N#C/C(=C\c1ccco1)C(N)=O,-14.6%
2,COCCCNC(=O)c1nc2ccccc2c(=O)n1NC(=O)Cc1ccccc1,7%
3,COc1ccc(CCN2CCc3c(C)c(C#N)c4nc5ccccc5n4c32)cc1OC,28.5%
4,COc1cc2c(c(O)c1C)C(=O)CC(c1ccccc1)O2 (configuration not stated),16%
5,CC(C)=CC(=O)OC1C2C(C)C(=O)OC2C(O)C(C)C2C=CC(=O)C21C (configuration not stated),9.6%
6,NC(=O)NNCc1ccccc1,-27.2%
7,O=C1CCC(CC2CCCCC2)CC1,-2.8%
8,CC(C)Nc1ccc(O)cc1,-4.2%
9,NC(=O)CC(N)C(=O)NC(Cc1ccccc1)C(=O)NC(Cc1ccccc1)NC(=O)C(Cc1c[nH]c2ccccc12)C(=O)O (configuration not stated),-11.1%
10,CCOC(=O)c1nc2ccc(C(F)(F)F)cc2nc1Nc1ccc(Cl)c(Cl)c1,-13.9%
11,Cc1ncc(CSc2ccccc2N)c(CO)c1O,-22.5%
12,CCOC(=O)C(C(=O)OCC)C(C(=O)OCC)C(=O)OCC,-6.2%
13,OCC=C1CCCCCC1,1.5%
14,CSC(=S)c1ccc(NSc2ccccc2[N+](=O)[O-])cc1,46.8%
15,COc1ccc(CCNC(=O)Cc2cc(OCc3ccccc3)c(OC)cc2[N+](=O)[O-])cc1OC,25.5%
16,O=C(O)c1c(Br)c(Br)c(Br)c(Br)c1C(=O)Nc1ccc(Br)cc1,5.8%
17,O=C1OC(C(O)C(O)C(O)CO)C(O)C1O (configuration not stated),-11.7%
18,CCOC(=O)c1cnc(SC)nc1Nc1cccc(C)c1,-11.9%
19,CCC[CH2][Sn]([CH2]CCC)([O]C(=O)c1nccnc1N)[O]C(=O)c1nccnc1N,93% (active)
20,Cc1ccc(Nc2nnc(Nc3ccc(C)cn3)c3ccccc23)nc1,-4.55%

row,Compound,growth inhibition
1,O=S(=O)(O)c1cc2c3ccccc3ccc2c2ccccc12,13.8%
2,Cc1ccc2c3nc4ccccc4c-3csc2c1,99.4% (active)
3,N#C/C(=C/c1cccc2ccccc12)C(N)=O,28.4%
4,CC(O)C1CC1 (configuration not stated),9.3%
5,O=C(C[N+]12CN3CN(CN(C3)C1)C2)c1ccc(-c2ccccc2)cc1,53.2%
6,O=C(CCCl)NNC1=NCCCN1,-15.4%
7,CC(C)=NNS(=O)(=O)c1ccc(C)cc1,2.65%
8,CCOC(=O)COC(=O)CCc1ccccc1,-5%
9,C=C(C)[C@@H]1CC=C(CO)CC1,0.45%
10,O=C(Cn1cc(I)c(C(=O)NCC(O)CO)n1)NCC(O)CO (configuration not stated),-8.4%
11,Cc1cccc(NC(=O)C(Cl)Cl)n1,-24.4%
12,O=C(NCCCn1ccnc1[N+](=O)[O-])C(=O)NCCCn1ccnc1[N+](=O)[O-],-19.5%
13,O=C(Cl)c1cc(Cl)cc(Cl)c1Br,34.5%
14,COC(=O)NC(=O)CCC(=O)O,0.95%
15,O=C(O)c1ccccn1,33.8%
16,NC(=O)c1ccc(NCC2=CC(=O)C=CC2=O)cc1,-5.05%
17,CN(C)c1nc2[nH]ncc2c(=O)[nH]1,5.7%
18,CCCCN=C1Nc2nc(=NCCCC)nc3c(Br)cc(Br)c(n23)N1,5.4%
19,CC(C(=O)O)C1Nc2ccccc2NC1=O (configuration not stated),7.05%
20,Cc1cc(C)c2c(ccc3ccccc32)n1,-23.4%

# Experiment: NCI Yeast Anticancer Drug Screen. Data for the cln2 rad14 strain (AID 165);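 also: 0% = growth equal to vehicle treated cultures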
# Conditions: S. cerevisiae cln2 rad14 strain, at 50.0 µM, hits give high values
# Procedure, shortened: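 Compounds are applied to the cln2 rad14 yeast strain, and growth is then compared with that of vehicle-treated cultures to give inhibition.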
row,Compound,growth inhibition
1,N#C/C(=C\c1ccco1)C(N)=O,5.25%
2,COCCCNC(=O)c1nc2ccccc2c(=O)n1NC(=O)Cc1ccccc1,4.35%
3,COc1ccc(CCN2CCc3c(C)c(C#N)c4nc5ccccc5n4c32)cc1OC,12.1%
4,COc1cc2c(c(O)c1C)C(=O)CC(c1ccccc1)O2 (configuration not stated),2.15%
5,CC(C)=CC(=O)OC1C2C(C)C(=O)OC2C(O)C(C)C2C=CC(=O)C21C (configuration not stated),16.9%
6,NC(=O)NNCc1ccccc1,-17.4%
7,O=C1CCC(CC2CCCCC2)CC1,-58.6%
8,CC(C)Nc1ccc(O)cc1,-6.3%
9,NC(=O)CC(N)C(=O)NC(Cc1ccccc1)C(=O)NC(Cc1ccccc1)NC(=O)C(Cc1c[nH]c2ccccc12)C(=O)O (configuration not stated),-13.2%
10,CCOC(=O)c1nc2ccc(C(F)(F)F)cc2nc1Nc1ccc(Cl)c(Cl)c1,-19%
11,Cc1ncc(CSc2ccccc2N)c(CO)c1O,48.2%
12,CCOC(=O)C(C(=O)OCC)C(C(=O)OCC)C(=O)OCC,-9.65%
13,OCC=C1CCCCCC1,-4.25%
14,CSC(=S)c1ccc(NSc2ccccc2[N+](=O)[O-])cc1,14%
15,COc1ccc(CCNC(=O)Cc2cc(OCc3ccccc3)c(OC)cc2[N+](=O)[O-])cc1OC,0.8%
16,O=C(O)c1c(Br)c(Br)c(Br)c(Br)c1C(=O)Nc1ccc(Br)cc1,-8.6%
17,O=C1OC(C(O)C(O)C(O)CO)C(O)C1O (configuration not stated),-40.2%
18,CCOC(=O)c1cnc(SC)nc1Nc1cccc(C)c1,-18.1%
19,CCC[CH2][Sn]([CH2]CCC)([O]C(=O)c1nccnc1N)[O]C(=O)c1nccnc1N,92.2% (active)
20,Cc1ccc(Nc2nnc(Nc3ccc(C)cn3)c3ccccc23)nc1,-18.8%

row,Compound,growth inhibition
1,O=S(=O)(O)c1cc2c3ccccc3ccc2c2ccccc12,-15.5%
2,Cc1ccc2c3nc4ccccc4c-3csc2c1,99% (active)
3,N#C/C(=C/c1cccc2ccccc12)C(N)=O,6.2%
4,CC(O)C1CC1 (configuration not stated),1.65%
5,O=C(C[N+]12CN3CN(CN(C3)C1)C2)c1ccc(-c2ccccc2)cc1,21.1%
6,O=C(CCCl)NNC1=NCCCN1,23.2%
7,CC(C)=NNS(=O)(=O)c1ccc(C)cc1,7.2%
8,CCOC(=O)COC(=O)CCc1ccccc1,-36.8%
9,C=C(C)[C@@H]1CC=C(CO)CC1,22.1%
10,O=C(Cn1cc(I)c(C(=O)NCC(O)CO)n1)NCC(O)CO (configuration not stated),26.9%
11,Cc1cccc(NC(=O)C(Cl)Cl)n1,-43.8%
12,O=C(NCCCn1ccnc1[N+](=O)[O-])C(=O)NCCCn1ccnc1[N+](=O)[O-],-8.95%
13,O=C(Cl)c1cc(Cl)cc(Cl)c1Br,17.6%
14,COC(=O)NC(=O)CCC(=O)O,-45.3%
15,O=C(O)c1ccccn1,-6.1%
16,NC(=O)c1ccc(NCC2=CC(=O)C=CC2=O)cc1,-2.6%
17,CN(C)c1nc2[nH]ncc2c(=O)[nH]1,-10.1%
18,CCCCN=C1Nc2nc(=NCCCC)nc3c(Br)cc(Br)c(n23)N1,23.4%
19,CC(C(=O)O)C1Nc2ccccc2NC1=O (configuration not stated),-12.4%
20,Cc1cc(C)c2c(ccc3ccccc32)n1,-5.75%
